Laboratory results published in PubChem BioAssay.
Several values for one entry are separate records, joined by “and”; a condition that tells them apart may be missing. Equal entries are not always repeated. Activity calls are given as the source filed them. How the calls were made is not given here.

Assay: inhibition of 3D7 malaria parasite growth – strain 3D7 (AID 2306);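 further: 0% = DMSO wells and 100% = chloroquine plus artemisinin control wells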
Conditions: P. falciparum 3D7 erythrocytic growth, LDH absorbance, 72 h; at 2 µM; hits give high values

Growth inhibition, active:
CC(C)c1ccc(CN2CCCCC(NC(=O)c3cc(-c4ccccc4Cl)cs3)C2)cc1 (stereo not given) 100%, Cc1cccc2[nH]c(-c3cccc(-c4cccc(CNCCCN5CCCC5=O)c4)c3)nc12 100%, O=C(Nc1cccc(-c2cccc(-c3nc4ccccc4[nH]3)c2)c1)N[C@@H]1C[C@H]1c1ccccc1 87% and 90%, O=C1C(c2ccccc2)=C(Nc2cc(Cl)cc(Cl)c2)c2ccccc21 96%, O=C(NC1CC1)c1ccc(Cn2c(SCc3cccc(Cl)c3)nc3ccccc3c2=O)cc1 90%, COc1ccc2nc(C)cc(NN=Cc3ccccc3Cl)c2c1 100%, Clc1ccc2c(NCCNc3ccnc4cc(Cl)ccc34)ccnc2c1 101%, O=C(Nc1cccc(CN2CCN(Cc3ccc(O)cc3)CC2)c1)c1ccc(Cl)c(Cl)c1 102%, Cc1[nH]c(C)c(-c2ccc(CCc3ccc(N)cc3)cc2)c(=O)c1Cl 97%, CC(CNC(=O)c1cc2c(Cl)cc(Cl)cc2[nH]1)CNc1cc(=O)c2ccccc2[nH]1 (stereo not given) 97%, C=C[C@H]1CN(CCCCCCC)CC[C@H]1CCN(C)c1ccnc2ccc(OC)cc12 97%, Fc1ccc2ncc(Cl)c(CCN3CCC(NCc4cc5c(cn4)OCCO5)CC3)c2c1 93%, CC(C)(C)c1ccc(N2C(N)=NC(N)=NC2(C)C)cc1 93%, CCN(CC(C)O)C(=O)c1ccc(-c2ccc(-c3nc4c(C)cccc4[nH]3)cc2)cc1 (stereo not given) 94%, CN1CCC(C(=O)Nc2ccc(-c3cccc(-c4nc5ccc(C(F)(F)F)cc5[nH]4)c3)cc2)CC1 100%, O=C1C(c2ccccc2)=C(Nc2ccc(Cl)cc2)c2ccccc21 91%, Cc1cc(O)c(-c2cc(C(=O)Nc3cccnc3)[nH]n2)cc1C 97%, CCCC(C)Nc1nc(C)cc(N[C@@H](CC(C)C)C(=O)NCc2ccc(C)cc2)n1 (stereo not given in full) 98%, O=C(NC1CC1)c1cnc(N2CCCC(c3ccccc3)C2)c(Cl)c1 (stereo not given) 95%, CCCCSc1c(CNCCCCCCNCc2ccc3ccccc3c2SCCCC)ccc2ccccc12 93%, Cc1cccc2[nH]c(-c3ccc(-c4cccc(NC(=O)NCc5cccc(F)c5)c4)cc3)nc12 94%, COc1ccc(CN(C)CCCSc2ccc(NC(=O)c3cccc4c(=O)cc(-c5ccccc5)[nH]c34)cc2)cc1OC 93%, O=C(/C=C/c1ccc(Cl)c(Cl)c1)NCCCCCN1CCCN(C(=O)Nc2cccc(F)c2)CC1 97%, NC(=O)COc1cccc2c1CCN(CCN1CCC(NC(=O)c3ccc(-c4ccc(Cl)cc4)cc3)CC1)C2 92%, CN1CCC(NCc2cccc(-c3cccc(-c4nc5ccc(C(F)(F)F)cc5[nH]4)c3)c2)CC1 101%, Cn1ncc2c3c(CCN4CCC(NCc5cc6c(cn5)OCCO6)CC4)c(Cl)cnc3ccc21 95%, CC1(C)N=C(N)N=C(N)N1c1ccc2ccccc2c1 95%, O=C(Nc1cc(Cl)ccc1O)c1ccc(Oc2ccc(C(=O)Nc3cc(Cl)ccc3O)cc2)cc1 97%, FC(F)(F)c1cccc(CNCCCCCNCc2ccc(Cl)cc2)c1 91%, CC(C)(C)c1ccc(CN2CCC(NC(=O)c3ccc(-c4ccccc4Cl)s3)CC2)cc1 84%, CCc1cc2c(N)nc(N)nc2nc1-c1ccccc1 91%, COc1ccc(CNCc2ccc(F)cc2)cc1-c1ccc(OC)c(S(=O)(=O)NCCN2CCCC2)c1 101%, O=C(NCCc1ccc(Cl)c(Cl)c1)c1ccc(CNC(=O)c2ccc(O)c(-c3ccc(Cl)c(Cl)c3)c2)cc1 97%, CCc1cn2c3c(cc(C(=O)N[C@@H](Cc4cc(F)cc(F)c4)[C@H](O)CNC4CC4)cc13)N(C)S(=O)(=O)CC2 100%, O=C(NCCCCN1CC[C@@H]2c3cccc(O)c3CC[C@H]21)c1ccc(-c2ccccc2)cc1 81%, CS(=O)(=O)c1ccc(CNCc2cccc(-c3cccc(-c4nc5ccc(F)cc5[nH]4)c3)c2)cc1 102%, COc1cccc(CNC(=O)c2cnc(N3CCN(c4ccncc4)CC3)c(Cl)c2)c1 89%, O=C(Cc1cnc[nH]1)Nc1ccc(-c2cccc(-c3nc4ccc(F)cc4[nH]3)c2)cc1 100%, FC(F)(F)c1ccc2nccc(NN=Cc3ccc(Cl)cc3)c2c1 102%, O=C(NCCCCN1CCC(c2ccc(OC(F)(F)F)cc2)CC1)c1ccc(NC(=O)c2ccc(Cl)cc2)cc1 99%
